# Test results as given in PubChem BioAssay AID2232 (The Scripps Research Institute Molecular Screening Center, 2010).
# Among all 1,100 compounds or so, about 790 (72%) were called active.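 How the source made its calls: active means mean inhibition across replicates above the hit cutoff set in the primary screen (cut at about 26% in these data); inactive means the rest.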 So high a share suggests a set chosen from earlier hits. Only a sample is shown.
# Target: Acyl-protein thioesterase 2 (Homo sapiens) (UniProt O95372)
# Sequence (O95372 whole entry, looked up): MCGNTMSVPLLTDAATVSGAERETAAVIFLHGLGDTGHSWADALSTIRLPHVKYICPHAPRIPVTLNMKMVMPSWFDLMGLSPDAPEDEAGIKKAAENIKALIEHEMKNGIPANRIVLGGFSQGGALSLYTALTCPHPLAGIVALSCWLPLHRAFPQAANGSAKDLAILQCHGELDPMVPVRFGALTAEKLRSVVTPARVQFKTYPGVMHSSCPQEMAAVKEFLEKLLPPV
# Assay: inhibition of human lysophospholipase 2 – biochemical, fluorescence polarization, FP-Rh probe ABPP, counter-screen for PME1 inhibitor project, confirmation (AID 2232);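 further: blocked labeling of the enzyme by serine hydrolase FP-Rh probe lowers polarization; 0% = enzyme with DMSO and 100% = wells lacking LYPLA2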
# Settings: recombinant LYPLA2, FP-Rh probe fluorescence polarization; at 5.9 µM; active compounds read high
row,SMILES,inhibition
1,Cc1ccc(/C=N/NC(=O)C(NC(=O)c2ccccc2)c2n[nH]c(=O)c3ccccc23)cc1 (centres undefined),56.2% (active)
2,Cc1nn(Cc2ccccc2)c(C)c1CNC(=O)c1ccc(F)c(S(=O)(=O)N2CCOCC2)c1,-0.54% (inactive)
3,Nc1[nH][nH]c(=O)c1N=Nc1ccc2c(c1)OCO2,1.18% (inactive)
4,O=C(c1ccco1)N1CCN(C(=S)Nc2cc(F)cc(F)c2)CC1,44.1% (active)
5,CCC(CC)COC(=O)C1=C(C)NC(=O)NC1c1ccc([N+](=O)[O-])cc1 (centres undefined),48.5% (active)
6,Cc1nn2c(=O)cc(COC(=O)c3ccc(NC(=O)C(C)(C)C)cc3)nc2s1,27.5% (active)
7,Cc1c(C)c2ccc(OCC(=O)N3CCN(c4cccc(Cl)c4)CC3)cc2oc1=O,45.7% (active)
8,CCN(CC)c1ccc(C(=O)NNC(=O)CCc2nc3ccccc3c(=O)[nH]2)cc1,1.17% (inactive)
9,COc1ccc(CCNc2nc(-c3cccc(NC(C)=O)c3)cs2)cc1OC,3.07% (inactive)
10,CCc1ccc(NC(=O)c2ccc(Cn3cc([N+](=O)[O-])cn3)cc2)cc1,19.7% (inactive)
11,CCC(=C/c1sc2ccc3ccccc3c2[n+]1C)/C=C1\Sc2ccc3ccccc3c2N1C,0.49% (inactive)
12,CCN(CC)C(=O)CC1(c2ccccc2OC)CCOC(C(C)C)C1 (centres undefined),4.28% (inactive)
13,COCCOC(=O)c1sc(=S)n(CCOC)c1N,21.3% (inactive)
14,O=C(COc1ccc(NC(=O)c2ccccc2[N+](=O)[O-])cc1)c1ccc(F)cc1,34.8% (active)
15,CCOc1ccc(C(=O)NC(=S)Nc2ccc(N3CCOCC3)c(Cl)c2)cc1[N+](=O)[O-],21.8% (inactive)
16,N#Cc1ccc(C2=CC(=O)C[C@H](c3ccc(Cl)cc3)C2)cc1,42% (active)
17,CC(=O)N1c2ccc(S(=O)(=O)N3CCC(C(=O)N4CCN(c5ccccc5)CC4)CC3)cc2CC1C (centres undefined),47.4% (active)
18,O=C(Nc1ccc(N2CCN(C(=O)c3cccs3)CC2)cc1)c1cccnc1Cl,37.2% (active)
19,COc1ccc(-c2nc(CS(=O)CC(=O)NCc3ccccn3)c(C)o2)cc1 (centres undefined),9.85% (inactive)
20,O=[N+]([O-])c1ccc(Oc2ccc(F)cc2Br)c2ccncc12,33.5% (active)
21,O=C(CCCN1C(=O)CSc2ncccc21)N1CCN(c2cccc(C(F)(F)F)c2)CC1,60.9% (active)
22,O=C(COc1ccc(Cl)cc1)N1CCN(c2cccc(C(F)(F)F)c2)CC1,63.1% (active)
23,Cc1cccc(OCC(O)CN2CCN(CCN3C(=O)c4cccc5cccc(c45)C3=O)CC2)c1C (centres undefined),42.9% (active)
24,O=C(CC1SC(N2CCCC2)=NC1=O)Nc1ccc(C(=O)NCCc2ccc(F)cc2)cc1 (centres undefined),43.7% (active)
